# Out of some 290,000 compounds screened, about 27,000 (9.3%) were called active. This excerpt belongs to a sample that is enriched for actives. Values without a mark were called inactive. Cut-off read from the data, not from the text of the source: active = inhibition mostly above about 28% (no sharp cut-off); inactive = mostly below about 43%. Where a SMILES comes first, the peptide text is derived from it. [ ]: non-standard residue; d: D form. The star is where a group is joined. ξ: configuration not given here. Cbz = O=C(OCc1ccccc1)*; ξL = CC(C)CC(N)C(=O)O; ξP = O=C(O)C1CCCN1
# Experiment: A qHTS for Small Molecule Inhibitors of Shiga Toxin; note: 0% is about no effect
# Conditions: Vero cells, Shiga toxin protein synthesis inhibition reporter; at 38.7 µM, hits give high values
row,Compound,inhibition
1,N#C/C=C/N1CCN(Cc2ccc3c(c2)OCO3)CC1,-6.62%
2,CCOc1cc(C(=S)N2CCOCC2)ccc1OS(=O)(=O)c1ccc(Br)cc1,1.09%
3,CC(C)(C)c1ccc(CN2C(=O)c3ccccc3S2(=O)=O)cc1,32.5%
4,COc1cccc(OCC(=O)Nc2ccccc2C(N)=O)c1,75.1% (active)
5,CCn1cc(C(=O)NCC(=O)NC(C)(C)CO)c(=O)c2cc3c(cc21)OCO3,-1.71%
6,CCOc1ccc(C(=O)Nc2nccs2)cc1[N+](=O)[O-],69.4% (active)
7,O=C1c2ccccc2C(=O)N1c1cccc2ccccc12,25.6%
8,CC(C)c1cc(C(=O)N/N=C/c2ccoc2)c(O)c(C(C)C)c1,4.23%
9,Cc1c(C)c2ccc(OCC(=O)N3CCN(c4cccc(Cl)c4)CC3)cc2oc1=O,-20.7%
10,Cc1ccc(CNC(=O)Cn2cnc(S(=O)(=O)N3CCCCC3)c2)o1,0.422%
11,CC1=NN(C(N)=S)C(=O)C1N=Nc1cc(Cl)ccc1Cl (centres undefined),-1.92%
12,CCC1(CC)Cc2ccccc2-c2nc(CCl)[nH]c(=O)c21,-4.46%
13,CCN1CCN(Cc2c(O)ccc3c(=O)c(-c4ccc(OC)c(OC)c4)c(C(F)(F)F)oc23)CC1,21.4% (active)
14,Cc1cc(Cl)ccc1OCc1nc(-c2ccncc2)no1,129% (active)
15,Cc1ccc(C(=O)Nc2ccc(C)c(S(=O)(=O)N(C)C)c2)s1,64.1% (active)
16,CCOc1ccc(NC(=O)c2nc(SCC)ncc2Cl)cc1,-3.26%
17,CC1CCCC(NC(=O)CN2CCN(Cc3ccc(Cl)cc3)C2=O)C1C (centres undefined),-12.5%
18,CC(C)NC(=O)COCc1cc(-c2ccc3c(c2)OCO3)on1,45.3% (active)
19,CCC(=O)N1CCc2cc(S(=O)(=O)CCC(=O)N3CCN(c4ccccc4F)CC3)ccc21,0.463%
20,Cc1cccc(NC(=O)Nc2ccc3c(c2)OCO3)n1,76.3% (active)

row,Compound,inhibition
1,O=CN1CCN(C(=O)c2ccc3c(c2)OCO3)CC1,2.8%
2,O=C1CSc2ccc(S(=O)(=O)NCc3ccccc3)cc2N1,-7.81%
3,Cc1c(Cl)cccc1NC(=O)NCCCN1CCCC1=O,29.4%
4,COc1cc(/C=N\NC(=O)CNC(=O)c2cccc([N+](=O)[O-])c2)ccc1O,-6.08%
5,Cn1c(CN2CCOCC2)nc2cc(NC(=O)c3ccc(Cl)cc3)ccc21,69.5% (active)
6,O=C(/C=C/c1cccc(C(F)(F)F)c1)N1CCN(c2ccccn2)CC1,-28.6%
7,CC(C)CC(NC(=O)C1CCCN1C(=O)[C@@H](C)NC(=O)OCc1ccccc1)C(=O)NCC(N)=O (some centres undefined) (Cbz-[dA][ξP][ξL]G-NH2),-3.42%
8,O=C(Nc1ccc2c(c1)OCO2)c1ccc(N2C(=O)c3ccccc3C2=O)cc1,17.3%
9,N#Cc1ccccc1S(=O)(=O)N1CCN(C(=O)c2cc(-c3ccccc3)nn2-c2ccccc2)CC1,15.4%
10,COc1ccccc1N1CCN(C(=O)CSc2ncnc3c2cnn3-c2ccc(C)c(C)c2)CC1,66.7% (active)
11,Cc1cc(=O)n2nc(N3CCC(C(=O)Nc4c(F)c(F)c(F)c(F)c4F)CC3)sc2n1,-3.72%
12,O=S(=O)(Nc1cccc(-n2cnnn2)c1)c1cnc(Cl)c(Cl)c1,-9.74%
13,CCc1cccc(NC(=S)N(CCN(C)C)C2CCN(C(C)C)CC2)c1,-1.09%
14,CCC1Sc2ccc(S(=O)(=O)CCC(=O)NCc3cccs3)cc2NC1=O (centres undefined),-5.71%
15,CC(NC(=O)c1cc2cc(Cl)ccc2oc1=N)c1ccccc1 (centres undefined),23.9%
16,CCOc1ccc(NC(=O)c2cccc3c2C(=O)N(CC2CCCO2)C3)cc1 (centres undefined),11.4%
17,Cc1cccc(C)c1OC(=O)CSc1nnc(-c2ccccc2)o1,-1.97%
18,c1ccc(-n2nc3ccccc3n2)cc1,25.4% (active)
19,CC1C(=O)Nc2ccccc2N1C(=O)c1c(F)cccc1F (centres undefined),-5.2%
20,CSc1ccc(S(=O)(=O)N2CCC(C(=O)NCCc3ccccc3)CC2)cc1,56.2%

row,Compound,inhibition
1,COc1ccc(CC(=O)NC2CCSc3ccccc32)cc1OC (centres undefined),-2.96%
2,CC(NCCc1ccc(S(N)(=O)=O)cc1)C(=O)NCc1ccccc1 (centres undefined),45.3%
3,Cc1ccc2c(cnn2C(=O)CCC(=O)NC2CCCC2)c1,1.95%
4,Cn1cc(C(=O)NCc2ccccc2F)cn1,14.6%
5,CCOC(=O)/C(C#N)=C/c1ccc(N2CCN(Cc3ccccc3)CC2)cc1,32.9%
6,COc1ccc(-c2cc(=O)c3c(O)cc(O[C@@H]4O[C@H](CO[C@@H]5O[C@@H](C)[C@H](O)[C@@H](O)[C@H]5O)[C@@H](O)[C@H](O)[C@H]4O)cc3o2)cc1O,-12.1%
7,CCn1cc(C(=O)OCC(=O)Nc2cccc(C)c2)c(=O)c2ccc(C)nc21,12.3%
8,COc1ccc(C(CNCC(=O)Nc2ccccc2F)N(C)C)cc1 (centres undefined),7.34%
9,CCc1ccc(S(=O)(=O)N/N=C\c2ccc([N+](=O)[O-])o2)cc1,9.6%
10,COc1cccc(NC(=S)NCc2ccccn2)c1,60.7% (active)
11,COCCNc1ccc(-c2n[nH]c(=O)c3ccccc23)cc1[N+](=O)[O-],-2.3%
12,CCCCN(CCCC)CCNC(=O)CN1C(=O)COc2ccc(S(=O)(=O)N3CCOCC3)cc21,-2.7%
13,Cc1cc(Cl)c(S(=O)(=O)N(C)C)cc1OCC(N)=O,9.4%
14,CCN(Cc1ccncc1)C(=O)CCc1ccccc1,-7.55%
15,CCc1nc2sc(C(=O)O)c(N)c2c2c1CCCC2,-12.9%
16,Cc1ccc(C(=O)N2CCCCCC2)cc1Br,20.5%
17,O=C(c1ccc(Br)o1)N1CCN(CCOc2ccccc2)CC1,-4.41%
18,Cc1nc2ccc(S(=O)(=O)N(C)CC(=O)NC(C)c3ccccc3)cc2s1 (centres undefined),-9.9%
19,COc1cccc(/C=C2\C=C(c3ccc(C)cc3)OC2=O)c1OC(C)=O,11.6%

# From PubChem BioAssay AID2315 (National Center for Advancing Translational Sciences (NCATS), 2010)
